Key:
Assay type in all cases: functional
Plasmodium falciparum [1] = assay: GSK_TCMDC: Inhibition of Plasmodium falciparum 3D7 in whole red blood cells, using parasite LDH activity as an index of growth. Test compounds present at 2uM
Plasmodium falciparum [2] = assay: GSK_TCMDC: Inhibition of Plasmodium falciparum Dd2 in whole red blood cells, using parasite LDH activity as an index of growth. Test compounds present at 2uM
HepG2 = assay: GSK_TCMDC: Percent inhibition of human HepG2 cell line. Test compounds present at 10uM.

Row | Structure (SMILES) | Inhibition (Plasmodium falciparum [1]) [%] | Inhibition (Plasmodium falciparum [2]) [%] | Inhibition (HepG2) [%]
1 | O=C(O)C(F)(F)F.O=[N+]([O-])c1cccc(CNC2CCN(Cc3ccc(-c4ccccc4)cc3)CC2)c1 | 100 | 96 | 25
2 | Cc1ccc(C2(CN3CCC(NC(=O)c4n[nH]cc4Cl)CC3)CCCCC2)cc1 | 97 | 96 | 0
3 | CN(C)CCN(C)Cc1cccc(-c2cccc(NC(=O)c3cccc(C#N)c3)c2)c1.O=C(O)C(F)(F)F | 92 | 10 | 0
4 | CCCCc1ccc(Cc2cnc3nc(N)nc(N)c3c2C)cc1 | 96 | 5 | 64
5 | NC1CCN(c2cnn(Cc3cccc(NC(=O)Nc4ccc(-c5ccccc5)cc4)c3)c(=O)c2Cl)CC1.O=C(O)C(F)(F)F | 89 | 11 | 5
6 | c1ccc(CN2CCC(Nc3ccc(-c4c[nH]nc4-c4ccccn4)nc3)CC2)cc1 | 97 | 23 | 1
7 | FC(F)(F)c1ccc(CNCC2CCN(Cc3ccc4c(c3)OCO4)CC2)cc1.O=C(O)C(F)(F)F | 80 | 12 | 27
8 | O=C(c1ccc(Cl)cc1)N1CCOC(CCN2CCC(c3ccccc3)CC2)(c2ccc(Cl)c(Cl)c2)C1 (stereo not given) | 98 | 68 | 19
9 | CS(=O)(=O)NCCCNCc1cccc(-c2cccc(-c3nc4cc(C(F)(F)F)ccc4[nH]3)c2)c1.O=C(O)C(F)(F)F | 99 | 100 | 17
10 | COc1cc(NC(=O)c2cccs2)c(C(=O)NCc2ccc(C)cc2)cc1OC | 93 | 88 | 3
